AmpC detergent: qHTS Inhibitors of AmpC Beta-Lactamase (assay with detergent). AID 485294, 2010. AmpC hydrolysis of nitrocefin, absorbance 480 nm, 0.01% Triton. P00811. actives 0.041% (n = 370,000). Potency, µM (titrated, usually from 114 µM), without a hit: at the top dose activity change, negative = inhibition, hits mostly inhibitors;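 further: potency means the concentration at half of the fitted maximal effect; 0% = no-compound wells and -100% = no-enzyme wells; nearly all actives have a fitted effect of over 25% in size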
Target sequence (P00811 whole entry, looked up): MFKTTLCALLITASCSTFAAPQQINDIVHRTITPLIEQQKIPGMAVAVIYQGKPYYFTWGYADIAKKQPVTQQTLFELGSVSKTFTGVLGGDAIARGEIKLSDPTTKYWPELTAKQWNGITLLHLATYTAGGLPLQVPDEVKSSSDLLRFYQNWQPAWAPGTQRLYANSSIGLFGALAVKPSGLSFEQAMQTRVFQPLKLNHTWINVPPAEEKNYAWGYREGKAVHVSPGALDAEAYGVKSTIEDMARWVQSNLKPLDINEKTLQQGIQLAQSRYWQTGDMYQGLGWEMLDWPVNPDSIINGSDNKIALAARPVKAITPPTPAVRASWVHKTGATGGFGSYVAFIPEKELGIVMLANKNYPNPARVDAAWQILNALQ
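20 mM phosphate pH 7.0 + 0.01% (detergent screen) or 0.0001% Triton X-100; 5.3 nM AmpC reagent; cpd preinc 15 min RT; nitrocefin (800 uM stock) to start; A480 q20 s × 4 min; Activity was normalised to no-enzyme and no-compound control wells.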
HCV inhibitor: qHTS Assay for Inhibitors of Hepatitis C Virus (HCV); Huh7.5.1 HCVcc-Cre infection, luciferase reporter, 44 h; Potency, µM (titrated, usually from 41.8 µM), without a hit: top-dose activity change, negative = inhibition, most hits filed as inhibitors; actives 3.4% (n = 340,000); AID 651820, 2012; further: potency means the concentration at half of the fitted maximal effect
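After 44 h co-culture of compound, cells and HCVcc-Cre (~0.5 moi), substrate is added for 15 min at room temperature and luciferase measured over 15 sec. Cells were seeded at 1,000/well and pre-cultured 4 h.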
AmpC no deterg: qHTS Inhibitors of AmpC Beta-Lactamase (assay without detergent) | AID 485341, 2010 | AmpC nitrocefin hydrolysis, absorbance 480 nm, 0.0001% Triton | Potency, µM (top dose mostly 57.1 µM), for inactives: at the top dose activity change, negative = inhibition, hits mostly inhibitors | actives 0.52% (n = 330,000) | P00811;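 further: potency means the concentration at half of the fitted maximal effect; plate controls were no compound for no effect and no enzyme for full effect; nearly all actives have a fitted effect of over 20% in size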
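AmpC (5.3 nM in the dispensed reagent) in 20 mM phosphate pH 7.0 with 0.01% (detergent screen) or 0.0001% Triton X-100 was preincubated with compounds for 15 min at room temperature. Nitrocefin was then added from an 800 uM solution, and hydrolysis was followed at 480 nm.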
HCMV inh: qHTS Assay for inhibitors of the human cytomegalovirus (HCMV). HFF cells, HCMV-luciferase reporter, 72 h; stronger effect = lower value. activity change, negative = inhibition, % at 57.5 µM. actives 4.5% (n = 410,000). AID 1259415, 2018; in the data active means activity change below about -60%; inconclusive means no clear call, values can overlap the other calls; inactive means above about -39%
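HFF cells seeded 16 h at 37C, treated with compounds, infected with luciferase-reporter HCMV at MOI 1 PFU/cell; luciferase read at 72 h post infection, normalized to buffer-only and Salinomycin controls.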
FMDV antiviral: High Throughput Screening for Foot and Mouth Disease Virus Antivirals. FMDV antiviral cell-based qHTS. Potency, µM (top dose mostly 57.9 µM), inactives show at the highest dose activity change, negative = inhibition, actives largely listed as inhibitors. actives 1.2% (n = 410,000). AID 1159524, 2015; calls by dose curve; tested in HEK293T cells; further: read-out not given here; potency means the concentration at half of the fitted maximal effect; nearly all actives have a fitted effect of over 45% in size
The depositor's hits bear a star; [ ] = dose if it differs, or a comment. In the library only some 7.3% were active in any assay of this set; here they are far more common. Unless noted, the call rests on the fitted dose curve; in most records, active means well fitted curve in the direction sought with a large enough effect; inconclusive means small, poorly fitted or top-dose-only effect, or another doubt; inactive means no such curve, though single readings can be large; an effect the other way counts as inactive or inconclusive. Unless noted, on the % scale 0 is the no-effect control and ±100 the full control effect.

For Cc1ccc(CNC(=O)Cn2ccn(-c3cc(C)cc(C)c3)c(=O)c2=O)cc1 the results were AmpC detergent -0.6%, HCMV inh inconclusive and FMDV antiviral 22.6%.
COC(/C(C)=C/C=C/C(C)=C/c1coc(C)n1)C(C)C1CC(O)C2(C)OC2C=CC(C)C2CC(CC(=O)O2)CC2OC2C(=O)O1 (stereo unspecified) was read as HCV inhibitor 9.6%, HCMV inh -80.4* and FMDV antiviral -26.2%.
CCOc1ccc(NC(=O)CSc2nc3nc4c(cc3c(=O)n2CC)COC(C)(C)C4)cc1 was read as AmpC detergent 3.4%, HCV inhibitor 3.16µM*, AmpC no deterg 18.9%, HCMV inh -26.6 and FMDV antiviral -15.0%.
COc1ccc(NC(=S)N2CCN(C(=O)C3CCCO3)CC2)cc1 (stereo unspecified) was read as AmpC detergent -0.8%, AmpC no deterg 17.8%, HCMV inh -31.5 and FMDV antiviral -3.6%.
Screening O=C(Cn1c(=O)n(-c2ccccc2Cl)c(=O)c2sc3ccccc3c21)NC1CCCC1 returned AmpC detergent -2.4%, HCMV inh 11.9 and FMDV antiviral -11.9%.
CC(C)(C)c1nnc(N/N=C/c2cc(Br)ccc2O)n(N)c1=O was read as AmpC detergent 7.1%, HCV inhibitor inconclusive, AmpC no deterg -32.0%, HCMV inh -101.2* and FMDV antiviral 22.4µM*.
For Cc1ccc(-c2ccc(C#N)c(=O)n2CC(=O)N(C)C)cc1 the results were AmpC detergent 6.1%, HCV inhibitor -1.3%, AmpC no deterg -0.6%, HCMV inh -70.0* and FMDV antiviral -2.0%.
`N#Cc1nc(COc2ccc(Cl)cc2)oc1NCc1ccc2c(c1)OCO2` gave AmpC detergent -14.6%, HCV inhibitor 10µM*, AmpC no deterg -8.6%, HCMV inh 3.0 and FMDV antiviral 0.0%.
For CCC1CCCCN1S(=O)(=O)c1ccc(C(=O)Nc2nnc(-c3cccs3)o2)cc1 (stereo unspecified) the results were AmpC detergent -9.0%, HCV inhibitor inconclusive, AmpC no deterg -22.6% and FMDV antiviral -16.9%.
For O=[N+]([O-])c1c(NCCCO)cc(Sc2ccc(Cl)cc2)c2nonc12 the results were AmpC detergent -7.6%, HCV inhibitor inconclusive, AmpC no deterg -2.4%, HCMV inh -18.0 and FMDV antiviral 25.1µM*.
COc1ccc(Br)cc1CNC(=O)c1cc(=O)[nH]c2ccc(S(=O)(=O)N3CCCCC3)cc12 was read as AmpC detergent -2.2%, HCMV inh 1.1 and FMDV antiviral -8.3%.
Screening Cn1c(=O)c2cc(NC(=O)NCc3ccc(F)cc3)ccc2n1C/C=C/c1ccccc1 returned HCMV inh -62.9* and FMDV antiviral 19.6%.
For CN(C)c1ccc(CNC(=O)C2CCCN(S(=O)(=O)c3ccc4c(c3)oc(=O)n4C)C2)cc1 (stereo unspecified) the results were AmpC detergent 9.9%, HCMV inh -105.4* and FMDV antiviral 0.0%.
COc1ccc(CN2CCN(C(=O)c3ccc(S(=O)(=O)NCc4ccco4)cc3)CC2)cc1 was read as AmpC detergent 0.0%, HCV inhibitor inconclusive, AmpC no deterg 71.9%, HCMV inh -83.5* and FMDV antiviral inconclusive.
Screening c1ccc(-c2cc3nc(NCC4CC4)nc(NCC4CCCCC4)c3s2)cc1 returned HCMV inh -91.9* and FMDV antiviral inconclusive.
Screening Cc1ccsc1/C=N/Nc1ncc(Cl)cc1Cl returned AmpC detergent 1.1%, HCV inhibitor 12.6µM*, AmpC no deterg -15.3%, HCMV inh inconclusive and FMDV antiviral -38.3%.
`COc1ccc(-c2cncnc2-c2ccc(OC)cc2O)cc1` gave AmpC detergent -4.5%, HCV inhibitor -26.0%, AmpC no deterg -24.9%, HCMV inh -63.8* and FMDV antiviral inconclusive.
`O=[N+]([O-])/C=C/c1cn(Cc2ccccc2)c2ccccc12` gave AmpC detergent inconclusive, HCV inhibitor -6.3%, AmpC no deterg -46.5%, HCMV inh -104.5* and FMDV antiviral -40.1%.
For CCNC1CCC(Nc2ccnc3cc(Cl)ccc23)CC1 (stereo unspecified) the results were HCV inhibitor 12.6µM*, HCMV inh 5.0 and FMDV antiviral -22.0%.
`Cc1nc2cc(NC(=O)[C@@H]3C[C@@H](Sc4ccccn4)CN3Cc3ccccc3F)ccc2s1` gave FMDV antiviral 10.2%.
Screening O=C(NCc1ccncc1)c1nc(-c2cccs2)no1 returned AmpC detergent -9.3%, HCV inhibitor 2.7%, AmpC no deterg -13.6%, HCMV inh 12.0 and FMDV antiviral 0.1%.
For CN1CCN(C(c2ccc(C(F)(F)F)cc2)c2cc(Cl)c3cccnc3c2O)CC1 (stereo unspecified) the results were AmpC detergent -6.7%, AmpC no deterg 1.0% and HCMV inh inconclusive.
Screening Cc1cccc(NC(=S)NNC(=O)c2ccc(O)cc2O)c1C returned AmpC detergent -2.0%, HCV inhibitor 17.5%, AmpC no deterg -35.6%, HCMV inh -98.3* and FMDV antiviral 15.0%.
Screening Cc1cc(Nc2sc(C(=O)c3ccc(F)cc3)c(N)c2C(=O)Nc2ccc(F)cc2)ccc1Cl returned AmpC detergent 14.9%, HCMV inh -107.5* and FMDV antiviral 10µM*.
For CCOc1ccccc1N1CCN(C(=O)c2ccccc2)CC1 the results were AmpC detergent -7.1%, HCV inhibitor 7.2%, AmpC no deterg 25.5%, HCMV inh -19.2 and FMDV antiviral -12.4%.
For Cc1oc(=O)cc(OCc2ccccc2)c1C the results were HCV inhibitor -17.5%, AmpC no deterg -13.0%, HCMV inh -27.4 and FMDV antiviral -15.7%.
Screening CSc1ncc2c(n1)-c1cc(C)ccc1SC2 returned AmpC detergent inconclusive, HCV inhibitor 8.91µM*, AmpC no deterg -13.4%, HCMV inh -98.1* and FMDV antiviral -10.3%.
